Results on four sequences are retold here after PMC11006913.

Common to all, as to test: PBM; 200 nM protein, PBS
Common to all, as to conditions: dsDNA, one strand shown

Assay [1] addresses HESX1 (Homo sapiens, UniProt Q9UBX0 95-180, R165K).
For assay [2], the target named is HOXB4 (Homo sapiens, UniProt P17483 148-234).
In assay [3] the target is SHOX (Homo sapiens, UniProt O15266 103-189).
For assay [4], the target named is HESX1 (Homo sapiens, UniProt Q9UBX0 95-180).
For a further assay, the target named is HOXA4 (Homo sapiens, UniProt Q00056 201-287, R217L).
Sequence of HOXA4 (Q00056 201-287 R217L): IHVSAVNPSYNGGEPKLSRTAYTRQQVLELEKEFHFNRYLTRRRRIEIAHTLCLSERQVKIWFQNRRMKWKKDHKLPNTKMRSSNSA
Assay [5] has as its target HOXB4 (Homo sapiens, UniProt P17483 148-234, V174I).
For assay [6], the target named is ALX1 (Homo sapiens, UniProt Q15699 118-204, L144V).
Sequence of ALX1 (Homo sapiens, UniProt Q15699 118-204, L144V) (Q15699 118-204 L144V): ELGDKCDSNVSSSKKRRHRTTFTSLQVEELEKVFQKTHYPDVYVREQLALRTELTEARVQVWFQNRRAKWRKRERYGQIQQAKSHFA
In assay [7] the target is ALX3 (Homo sapiens, UniProt O95076 139-225, N203Q).
Sequence of ALX3 (Homo sapiens, UniProt O95076 139-225, N203Q) (O95076 139-225 N203Q): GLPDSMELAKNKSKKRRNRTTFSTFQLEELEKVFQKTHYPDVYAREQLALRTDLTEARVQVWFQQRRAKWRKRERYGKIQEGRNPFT
The target in assay [8] is SHOX (Homo sapiens, UniProt O15266 103-189, R173C).
Sequence of SHOX (Homo sapiens, UniProt O15266 103-189, R173C) (O15266 103-189 R173C): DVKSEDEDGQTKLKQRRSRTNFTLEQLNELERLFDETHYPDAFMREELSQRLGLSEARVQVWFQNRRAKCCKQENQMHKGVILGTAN
Assay [9] concerns the target ALX1 (Homo sapiens, UniProt Q15699 118-204, L144R).
In assay [10] the target is ALX3 (Homo sapiens, UniProt O95076 139-225).
Sequence of ALX3 (Homo sapiens, UniProt O95076 139-225) (O95076 139-225): as the sequence (O95076 139-225 N203Q) above, with Q65N counted along it
Assay [11] addresses PROP1 (Homo sapiens, UniProt O75360 56-141).
In assay [12] the target is HESX1 (Homo sapiens, UniProt Q9UBX0 95-180, R109Q).
Sequence of HESX1 (Homo sapiens, UniProt Q9UBX0 95-180, R109Q) (Q9UBX0 95-180 R109Q): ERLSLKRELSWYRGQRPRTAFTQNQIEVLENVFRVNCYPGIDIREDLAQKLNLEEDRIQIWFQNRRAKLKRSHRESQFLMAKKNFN
Assay [13] concerns the target PROP1 (Homo sapiens, UniProt O75360 56-141, R99H).
In assay [14] the target is ALX3 (Homo sapiens, UniProt O95076 139-225, L168Q).
Sequence of ALX3 (Homo sapiens, UniProt O95076 139-225, L168Q) (O95076 139-225 L168Q): as the sequence (O95076 139-225 N203Q) above, with L30Q, Q65N counted along it
The target of assay [15] is HESX1 (Homo sapiens, UniProt Q9UBX0 95-180, P111T).
Sequence of HESX1 (Homo sapiens, UniProt Q9UBX0 95-180, P111T) (Q9UBX0 95-180 P111T): as the sequence (Q9UBX0 95-180 R109Q) above, with Q15R, P17T counted along it
The target of assay [16] is ALX3 (Homo sapiens, UniProt O95076 139-225, L168V).
Sequence of ALX3 (Homo sapiens, UniProt O95076 139-225, L168V) (O95076 139-225 L168V): as the sequence (O95076 139-225 N203Q) above, with L30V, Q65N counted along it
Assay [17] has as its target PROP1 (Homo sapiens, UniProt O75360 56-141, F88S).
Assay [18] addresses HESX1 (Homo sapiens, UniProt Q9UBX0 95-180, F115L).
The target of assay [19] is ALX3 (Homo sapiens, UniProt O95076 139-225, N203S).
Sequence of ALX3 (Homo sapiens, UniProt O95076 139-225, N203S) (O95076 139-225 N203S): as the sequence (O95076 139-225 N203Q) above, with Q65S counted along it

Sequence of HESX1 (Homo sapiens, UniProt Q9UBX0 95-180, F115L) (Q9UBX0 95-180 F115L): as the sequence (Q9UBX0 95-180 R109Q) above, with Q15R, F21L counted along it
Sequence of HESX1 (Homo sapiens, UniProt Q9UBX0 95-180) (Q9UBX0 95-180): as the sequence (Q9UBX0 95-180 R109Q) above, with Q15R counted along it
Sequence of HOXB4 (Homo sapiens, UniProt P17483 148-234) (P17483 148-234): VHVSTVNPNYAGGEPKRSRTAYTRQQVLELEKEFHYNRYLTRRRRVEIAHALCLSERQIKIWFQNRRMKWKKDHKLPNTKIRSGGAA
Sequence of SHOX (Homo sapiens, UniProt O15266 103-189) (O15266 103-189): as the sequence (O15266 103-189 R173C) above, with C71R counted along it
Sequence of PROP1 (Homo sapiens, UniProt O75360 56-141, F88S) (O75360 56-141 F88S): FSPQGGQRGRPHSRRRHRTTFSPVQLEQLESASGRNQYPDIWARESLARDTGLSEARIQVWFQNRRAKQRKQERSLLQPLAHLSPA
Sequence of HESX1 (Homo sapiens, UniProt Q9UBX0 95-180, R165K) (Q9UBX0 95-180 R165K): as the sequence (Q9UBX0 95-180 R109Q) above, with Q15R, R71K counted along it
Sequence of PROP1 (Homo sapiens, UniProt O75360 56-141, R99H) (O75360 56-141 R99H): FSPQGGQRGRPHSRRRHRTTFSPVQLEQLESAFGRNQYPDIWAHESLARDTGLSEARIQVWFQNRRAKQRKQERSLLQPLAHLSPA
Sequence of PROP1 (Homo sapiens, UniProt O75360 56-141) (O75360 56-141): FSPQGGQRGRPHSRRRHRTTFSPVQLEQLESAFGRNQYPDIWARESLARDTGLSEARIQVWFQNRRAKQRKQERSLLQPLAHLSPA
Sequence of HOXB4 (Homo sapiens, UniProt P17483 148-234, V174I) (P17483 148-234 V174I): as the sequence (P17483 148-234) above, with V27I counted along it
Sequence of ALX1 (Homo sapiens, UniProt Q15699 118-204, L144R) (Q15699 118-204 L144R): as the sequence (Q15699 118-204 L144V) above, with V27R counted along it

On to CAATTAGC, for which the binding signal in the assay with HESX1 [1] is 13.2 upbm affinity estimate (log intensity, higher = more binding, comparable within an allelic series); with HOXB4 [2] it was 13.3 upbm affinity estimate (log intensity, higher = more binding, comparable within an allelic series); with SHOX [3], 12.7 upbm affinity estimate (log intensity, higher = more binding, comparable within an allelic series); with HESX1 [4] it was 13.3 upbm affinity estimate (log intensity, higher = more binding, comparable within an allelic series); with HOXA4, 11.9 upbm affinity estimate (log intensity, higher = more binding, comparable within an allelic series); with HOXB4 [5], 14 upbm affinity estimate (log intensity, higher = more binding, comparable within an allelic series). For the same sequence, the binding signal is 11.9 upbm affinity estimate (log intensity, higher = more binding, comparable within an allelic series) in the assay with ALX1 [6]; 8.26 upbm affinity estimate (log intensity, higher = more binding, comparable within an allelic series) with ALX3 [7]; 9.99 upbm affinity estimate (log intensity, higher = more binding, comparable within an allelic series) with SHOX [8]; 11.5 upbm affinity estimate (log intensity, higher = more binding, comparable within an allelic series) in the assay with ALX1 [9]; 12.6 upbm affinity estimate (log intensity, higher = more binding, comparable within an allelic series) in the assay with ALX3 [10]; 11.8 upbm affinity estimate (log intensity, higher = more binding, comparable within an allelic series) in the assay with PROP1 [11]. Further, the binding signal in the assay with HESX1 [12] was 9.79 upbm affinity estimate (log intensity, higher = more binding, comparable within an allelic series); with PROP1 [13] it was 11.9 upbm affinity estimate (log intensity, higher = more binding, comparable within an allelic series); with ALX3 [14] it was 10.7 upbm affinity estimate (log intensity, higher = more binding, comparable within an allelic series); with HESX1 [15], 11.7 upbm affinity estimate (log intensity, higher = more binding, comparable within an allelic series); with ALX3 [16], 10.1 upbm affinity estimate (log intensity, higher = more binding, comparable within an allelic series); with PROP1 [17] it was 7.57 upbm affinity estimate (log intensity, higher = more binding, comparable within an allelic series). In addition, the binding signal in the assay with HESX1 [18] is 7.74 upbm affinity estimate (log intensity, higher = more binding, comparable within an allelic series); in the assay with ALX3 [19], 8.45 upbm affinity estimate (log intensity, higher = more binding, comparable within an allelic series).

With AATTAACA, the binding signal is 11.9 upbm affinity estimate (log intensity, higher = more binding, comparable within an allelic series) in the assay with HESX1 [1]; 13 upbm affinity estimate (log intensity, higher = more binding, comparable within an allelic series) with HOXB4 [2]; 11.9 upbm affinity estimate (log intensity, higher = more binding, comparable within an allelic series) with SHOX [3]; 12 upbm affinity estimate (log intensity, higher = more binding, comparable within an allelic series) with HESX1 [4]; 12.1 upbm affinity estimate (log intensity, higher = more binding, comparable within an allelic series) with HOXA4; 13.8 upbm affinity estimate (log intensity, higher = more binding, comparable within an allelic series) with HOXB4 [5]. Also, the binding signal in the assay with ALX1 [6] was 11.7 upbm affinity estimate (log intensity, higher = more binding, comparable within an allelic series); with ALX3 [7], 8.55 upbm affinity estimate (log intensity, higher = more binding, comparable within an allelic series); in the assay with SHOX [8], 9.76 upbm affinity estimate (log intensity, higher = more binding, comparable within an allelic series); with ALX1 [9], 11.3 upbm affinity estimate (log intensity, higher = more binding, comparable within an allelic series); in the assay with ALX3 [10], 12.5 upbm affinity estimate (log intensity, higher = more binding, comparable within an allelic series); with PROP1 [11], 11.3 upbm affinity estimate (log intensity, higher = more binding, comparable within an allelic series). Also, the binding signal with HESX1 [12] was 9.41 upbm affinity estimate (log intensity, higher = more binding, comparable within an allelic series); with PROP1 [13], 11.1 upbm affinity estimate (log intensity, higher = more binding, comparable within an allelic series); with ALX3 [14], 10.6 upbm affinity estimate (log intensity, higher = more binding, comparable within an allelic series); with HESX1 [15], 10.7 upbm affinity estimate (log intensity, higher = more binding, comparable within an allelic series); with ALX3 [16], 10.2 upbm affinity estimate (log intensity, higher = more binding, comparable within an allelic series); with PROP1 [17], 7.88 upbm affinity estimate (log intensity, higher = more binding, comparable within an allelic series). Also, the binding signal was 8.02 upbm affinity estimate (log intensity, higher = more binding, comparable within an allelic series) with HESX1 [18] and 8.67 upbm affinity estimate (log intensity, higher = more binding, comparable within an allelic series) in the assay with ALX3 [19].

Take CAATTAAA: the binding signal with HESX1 [1] is 12.6 upbm affinity estimate (log intensity, higher = more binding, comparable within an allelic series); with SHOX [3], 12 upbm affinity estimate (log intensity, higher = more binding, comparable within an allelic series); with HESX1 [4], 12.6 upbm affinity estimate (log intensity, higher = more binding, comparable within an allelic series); with HOXA4 it was 12.1 upbm affinity estimate (log intensity, higher = more binding, comparable within an allelic series); with ALX1 [6], 11.7 upbm affinity estimate (log intensity, higher = more binding, comparable within an allelic series); in the assay with ALX3 [7], 8.41 upbm affinity estimate (log intensity, higher = more binding, comparable within an allelic series). Also, the binding signal with SHOX [8] is 9.46 upbm affinity estimate (log intensity, higher = more binding, comparable within an allelic series); with ALX1 [9], 11.5 upbm affinity estimate (log intensity, higher = more binding, comparable within an allelic series); with ALX3 [10], 12.6 upbm affinity estimate (log intensity, higher = more binding, comparable within an allelic series); in the assay with PROP1 [11] it was 11.6 upbm affinity estimate (log intensity, higher = more binding, comparable within an allelic series); in the assay with HESX1 [12], 9.38 upbm affinity estimate (log intensity, higher = more binding, comparable within an allelic series); in the assay with PROP1 [13], 11.6 upbm affinity estimate (log intensity, higher = more binding, comparable within an allelic series). Further, the binding signal is 10.7 upbm affinity estimate (log intensity, higher = more binding, comparable within an allelic series) with ALX3 [14]; 11.3 upbm affinity estimate (log intensity, higher = more binding, comparable within an allelic series) in the assay with HESX1 [15]; 10.3 upbm affinity estimate (log intensity, higher = more binding, comparable within an allelic series) in the assay with ALX3 [16]; 7.64 upbm affinity estimate (log intensity, higher = more binding, comparable within an allelic series) with PROP1 [17]; 7.76 upbm affinity estimate (log intensity, higher = more binding, comparable within an allelic series) in the assay with HESX1 [18]; 8.55 upbm affinity estimate (log intensity, higher = more binding, comparable within an allelic series) with ALX3 [19].

As for AAATTAAT, the binding signal in the assay with HESX1 [1] is 11.7 upbm affinity estimate (log intensity, higher = more binding, comparable within an allelic series); in the assay with HOXB4 [2] it was 12.9 upbm affinity estimate (log intensity, higher = more binding, comparable within an allelic series); with SHOX [3], 11.9 upbm affinity estimate (log intensity, higher = more binding, comparable within an allelic series); with HESX1 [4], 11.5 upbm affinity estimate (log intensity, higher = more binding, comparable within an allelic series); with HOXA4, 12.1 upbm affinity estimate (log intensity, higher = more binding, comparable within an allelic series); with HOXB4 [5], 13.6 upbm affinity estimate (log intensity, higher = more binding, comparable within an allelic series). The binding signal with ALX1 [6] is 11.9 upbm affinity estimate (log intensity, higher = more binding, comparable within an allelic series); with ALX3 [7], 8.56 upbm affinity estimate (log intensity, higher = more binding, comparable within an allelic series); in the assay with SHOX [8], 9.34 upbm affinity estimate (log intensity, higher = more binding, comparable within an allelic series); with ALX1 [9], 11.6 upbm affinity estimate (log intensity, higher = more binding, comparable within an allelic series); with ALX3 [10] it was 12.5 upbm affinity estimate (log intensity, higher = more binding, comparable within an allelic series); in the assay with PROP1 [11], 11.2 upbm affinity estimate (log intensity, higher = more binding, comparable within an allelic series). Moreover, the binding signal with HESX1 [12] is 8.9 upbm affinity estimate (log intensity, higher = more binding, comparable within an allelic series); in the assay with PROP1 [13], 10.9 upbm affinity estimate (log intensity, higher = more binding, comparable within an allelic series); in the assay with ALX3 [14], 10.6 upbm affinity estimate (log intensity, higher = more binding, comparable within an allelic series); in the assay with HESX1 [15] it was 10.4 upbm affinity estimate (log intensity, higher = more binding, comparable within an allelic series); in the assay with ALX3 [16], 10 upbm affinity estimate (log intensity, higher = more binding, comparable within an allelic series); with PROP1 [17], 7.7 upbm affinity estimate (log intensity, higher = more binding, comparable within an allelic series). Moreover, the binding signal is 7.97 upbm affinity estimate (log intensity, higher = more binding, comparable within an allelic series) with HESX1 [18] and 8.72 upbm affinity estimate (log intensity, higher = more binding, comparable within an allelic series) in the assay with ALX3 [19].
